Measured values as given in PubChem BioAssay AID624167 (Sanford-Burnham Center for Chemical Genomics, 2012).

Test: Peg3 promoter luciferase inhibitors, potency, dose response, cell-based, HeLa, CREF/GAPDH counter-screen panel (AID 624167)
Settings: CREF/GAPDH counter-screens; run 2, dose range 1, at 100 µM (top of the series)
For `C/C(=N\NC(=O)c1cc(C2CC2)nc2ccccc12)c1ccc(O)cc1O`, the inhibition was -6.29%. Molecule `COc1ccc(C(NC(=O)C(C)C)c2ccc3cccnc3c2O)cc1` (stereo not drawn) has an inhibition of 40.9%. Molecule `O=C(N/N=C/c1cc([N+](=O)[O-])ccc1O)c1ccc(COc2ccc3c(c2)CCC3)o1` has an inhibition of -2.8%. Molecule `O=C(N/N=C/c1ccc(Cl)c([N+](=O)[O-])c1)c1cc(-c2ccc3c4c(cccc24)CC3)n[nH]1` has an inhibition of 98.4%. Work on `COc1cc(CNCCCN2CCOCC2)cc(Br)c1OCc1ccc(Cl)cc1` yielded an inhibition of 90.7%. `CS(=O)(=O)Nc1cccc(NC(=O)C2Cc3c(-c4ccccc4)ccnc3O2)c1` (stereo not drawn) gave an inhibition of 54.2%. With `CC(=O)NC(c1ccc(Cl)cc1)c1ccc2cccnc2c1O` (stereo not drawn) the inhibition was 64.1%. With `Cc1ccc(-n2c(N)c(C(=O)Nc3c(C)n(C)n(-c4ccccc4)c3=O)c3nc4ccccc4nc32)cc1` the inhibition was 81.3%. Work on `O=C(O)c1ccc(N/N=C/c2ccc3c(c2)OCO3)cc1` yielded an inhibition of 97.7%. `CCc1ccn2cc(-c3ccc4c(c3)OCO4)nc2c1` showed an inhibition of 97.5%. Work on `O=C(CCl)N1c2ccccc2Sc2ccc3ccccc3c21` yielded an inhibition of 100%. Work on `CN(O)C(=S)c1ccccc1` yielded an inhibition of 14.9%. `CCCCC(=O)NC(c1ccccc1OC)c1ccc2cccnc2c1O` (stereo not drawn) showed an inhibition of 50.9%. Work on `CCN(CC)S(=O)(=O)c1cccc(C(=O)N/N=C(\C)c2ccc(O)cc2O)c1` yielded an inhibition of -50.5%. `Cc1cc(C(=O)Nc2cccc(C(=O)O)c2)oc1C` showed an inhibition of 92.8%. With `Nc1nonc1-n1nnc(C(=O)N/N=C/c2cc(Br)ccc2O)c1CNc1ccccc1` the inhibition was 66.5%. Work on `COc1cc(C(=O)N/N=C(\c2ccccc2)c2ccccn2)cc(OC)c1OC` yielded an inhibition of 11.7%. Molecule `O=C(c1ccco1)N1CCN(C(c2ccccc2Cl)c2nnnn2Cc2cccs2)CC1` (stereo not drawn) has an inhibition of 72.3%. `COc1ccc(NC(=O)c2cc(-c3ccccn3)nc3ccccc23)cc1S(=O)(=O)N(C)C` showed an inhibition of 60.4%. With `O=C(Nc1ccc(Cc2ccncc2)cc1)c1ccc([N+](=O)[O-])o1` the inhibition was 95.3%. For `Cc1nc(C)c(C(=O)N/N=C/c2cc(Br)ccc2O)s1`, the inhibition was 6.13%. With `CCc1ccc(/C=C2\SC(=S)N(CCCC(=O)Nc3cc(C)on3)C2=O)cc1` the inhibition was 84.8%. `Cc1ccc(/C=C2\SC(=S)N(CCCC(=O)NNC(=O)c3ccccc3O)C2=O)cc1` showed an inhibition of 69.2%. `C=CCn1c(COc2ccccc2)nnc1SC(C)C(=O)N/N=C/c1cc(Cl)ccc1O` (stereo not drawn) gave an inhibition of 59.9%. `Clc1ccccc1/C=C/c1nc(-c2ccccn2)no1` gave an inhibition of 96.2%. `O=C(CNC(=O)C(c1ccccc1)c1ccccc1)N/N=C/c1ccc(O)cc1O` showed an inhibition of 22.3%. Work on `CN(C)CC1CCC/C(=C\c2ccc(OC(=O)c3ccc(Cl)cc3)cc2)C1=O` (stereo not drawn) yielded an inhibition of 84.9%. With `O=[N+]([O-])c1ccc(S(=O)(=O)c2ccccc2)nc1` the inhibition was 94.5%. In the case of `CC(=O)NC(c1ccc(Cl)cc1Cl)c1ccc2cccnc2c1O` (stereo not drawn), the inhibition was 61.7%. Work on `CCc1ccc(/C=C2\SC(=S)N(CCCC(=O)NC3=NCCS3)C2=O)cc1` yielded an inhibition of 72.9%. In the case of `CCCn1nc(C(=O)Nc2nc(-c3ccccn3)cs2)c2ccccc2c1=O`, the inhibition was 37.9%. In the case of `CC1=CC2C(C(O)CC3(C)C2CC(C)C32OCOC23COCO3)C2(C)C/C(=C\O)C(=O)C=C12` (stereo not drawn), the inhibition was 100%. `CS(=O)(=O)c1ccc(-c2sc3ccccc3c2C#CCCO)cc1` gave an inhibition of 81.8%.
